Measured values published in PubChem BioAssay (NCI).
This is part of a sample that, as a whole, favours compounds with a hit. Of some 79,000 tested, about 15% had one in any assay. The source made the active and inactive calls. Rule as the data show it: active = growth inhibition above about 70%; inactive = the rest.

What was measured:
[1] = NCI Yeast Anticancer Drug Screen. Data for the rad52 strain (AID 147);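 also: 0% = growth of vehicle-treated control cultures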; settings: S. cerevisiae rad52 mutant growth inhibition, stronger effect = higher value
In short: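 Yeast strain carrying a DNA damage repair alteration was exposed to test compounds. Growth inhibition was measured relative to vehicle-treated controls.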

[2] = NCI Yeast Anticancer Drug Screen. Data for the wt1 strain (AID 149);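 also: 0% = growth of vehicle-treated wt1 cultures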; settings: S. cerevisiae wt1 strain (SPY 50644) growth inhibition, stronger effect = higher value
In short: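 Vehicle-normalised growth inhibition; strain wt1; compound exposure.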

[3] = NCI Yeast Anticancer Drug Screen. Data for the rad50EPP+ strain (AID 151);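 also: 0% = growth of vehicle-treated control cultures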; settings: S. cerevisiae rad50 mutant strain, stronger effect = higher value
In short: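 Yeast strain carrying rad50 alteration (rad50EPP+) exposed to compounds; growth inhibition measured relative to vehicle-treated controls.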

[4] = NCI Yeast Anticancer Drug Screen. Data for the rad50 strain (AID 155);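 also: 0% = growth of vehicle-only cultures of the same strain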; settings: S. cerevisiae rad50 strain growth inhibition, stronger effect = higher value
In short: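 A DNA repair-deficient yeast mutant serves as the test organism; compound-induced growth inhibition is calculated against vehicle-treated cells.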

[5] = NCI Yeast Anticancer Drug Screen. Data for the mec2-1 strain (AID 157); settings: S. cerevisiae mec2-1 strain, stronger effect = higher value
In short: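 mec2-1 yeast strain, carrying an alteration in DNA damage repair or cell cycle control, was exposed to compounds; growth inhibition was measured relative to vehicle-treated controls.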

[6] = NCI Yeast Anticancer Drug Screen. Data for the rad14 strain (AID 159);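 also: 0% = growth of vehicle-treated control cultures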; settings: S. cerevisiae rad14 strain growth inhibition, stronger effect = higher value
In short: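 Vehicle-treated cultures served as the baseline for growth inhibition of a DNA repair-mutant yeast strain exposed to each compound.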

[7] = NCI Yeast Anticancer Drug Screen. Data for the sgs1 mgt1 strain (AID 161);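 also: 0% = growth of cultures given vehicle only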; settings: S. cerevisiae sgs1 mgt1 strain, stronger effect = higher value
In short: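 Growth of a repair-deficient yeast mutant was monitored after compound treatment and expressed as inhibition relative to vehicle-treated cultures.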

[8] = NCI Yeast Anticancer Drug Screen. Data for the CLN2oe strain (AID 163);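 also: 0% = growth of vehicle-only control cultures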; settings: S. cerevisiae CLN2oe strain, stronger effect = higher value
In short: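 Yeast cells carrying a defined cell-cycle control alteration were exposed to test compounds. Growth inhibition was scored against vehicle-treated control cultures.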

[9] = NCI Yeast Anticancer Drug Screen. Data for the bub3 strain (AID 167); settings: S. cerevisiae bub3 mutant strain, stronger effect = higher value
In short: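 Inhibition values come from growth of compound-treated mutant yeast normalised to vehicle-treated controls.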

[10] = NCI Yeast Anticancer Drug Screen. Data for the wt2 strain (AID 169);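 also: 0% = growth of vehicle-treated yeast cultures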; settings: S. cerevisiae wt2 strain growth inhibition, stronger effect = higher value
In short: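 Yeast cells were exposed to test compounds, and growth inhibition was measured relative to vehicle-treated controls.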

[11] = NCI Yeast Anticancer Drug Screen. Data for the mlh1 strain (AID 171);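 also: 0% = growth of vehicle-treated control cultures of the same strain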; settings: S. cerevisiae mlh1 strain growth inhibition, stronger effect = higher value
In short: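 Yeast carrying a defined genetic alteration in DNA damage repair or cell cycle control were exposed to test compounds. Growth inhibition was measured relative to vehicle-treated controls.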

[12] = NCI Yeast Anticancer Drug Screen. Data for the sgs1 strain (AID 173);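 also: 0% = growth of vehicle-only control cultures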; settings: S. cerevisiae sgs1 mutant, stronger effect = higher value
In short: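 Yeast mutant strains carrying defined defects in DNA damage repair or cell cycle control were exposed to test compounds. Growth inhibition was scored against vehicle-treated controls.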

[13] = NCI Yeast Anticancer Drug Screen. Data for the mlh1 rad18 strain (AID 175); settings: S. cerevisiae mlh1 rad18 strain growth inhibition, stronger effect = higher value
In short: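 Growth inhibition of the yeast strain was measured after compound exposure and expressed relative to vehicle-treated controls. The strain carries defined defects in DNA damage repair.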

[14] = NCI Yeast Anticancer Drug Screen. Data for the rad18 strain (AID 177); settings: S. cerevisiae rad18 mutant growth inhibition, stronger effect = higher value
In short: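 Yeast carrying a defined DNA damage repair alteration were exposed to compounds. Growth inhibition was expressed relative to vehicle-treated controls.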

[15] = NCI Yeast Anticancer Drug Screen. Data for the cln2 rad14 strain (AID 165);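 also: 0% = growth equal to vehicle treated cultures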; settings: S. cerevisiae cln2 rad14 strain, stronger effect = higher value
In short: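 Yeast carrying cln2 and rad14 alterations (cell cycle control and DNA damage repair) were exposed to compounds. Growth inhibition was measured against vehicle-treated controls.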

[16] = at 5.0 µM (retest, dose inferred, filed as 0.5)
[17] = at 50.0 µM (retest, dose inferred, filed as 5.0)

Measured: growth inhibition

Cc1onc(-c2ccccc2Cl)c1C1=N/C(=C/c2cc(Cl)cc(Cl)c2O)C(=O)O1
inactive: [1]; at 1.2 µM -36% | [1]; at 3.7 µM -39% | [1]; at 11.0 µM -35% | [1]; at 33.0 µM -42% | [2]; at 1.2 µM -3% | [2]; at 3.7 µM -26% | [2]; at 11.0 µM -26% | [2]; at 33.0 µM -16% | [3]; at 1.2 µM -22% | [3]; at 3.7 µM -28% | [3]; at 11.0 µM 3% | [3]; at 33.0 µM -5% | [3]; at 100.0 µM -25% | [4]; at 1.2 µM -38% | [4]; at 3.7 µM -32% | [4]; [16] 33% | [4]; at 11.0 µM -35% | [4]; at 33.0 µM 2% | [4]; at 100.0 µM 69% | [5]; at 1.2 µM -32% | [5]; at 3.7 µM -35% | [5]; [16] 35% | [5]; at 11.0 µM -39% | [5]; at 33.0 µM -4% | [5]; at 50.0 µM 60% | [5]; at 100.0 µM 61% | [6]; at 1.2 µM -51% | [6]; at 3.7 µM -56% | [6]; at 11.0 µM -58% | [6]; at 33.0 µM -46% | [6]; at 100.0 µM 59% | [7]; [16] -9% | [7]; [17] 42% | [8]; at 1.2 µM -5% | [8]; at 3.7 µM -19% | [8]; at 11.0 µM -5% | [8]; at 33.0 µM 26% | [8]; at 100.0 µM 66% | [9]; at 1.2 µM -55% | [9]; at 3.7 µM -40% | [9]; [16] 47% | [9]; at 11.0 µM -43% | [9]; at 33.0 µM -10% | [9]; [17] 65% | [9]; at 100.0 µM 68% | [10]; at 1.2 µM -12% | [10]; at 3.7 µM -12% | [10]; at 11.0 µM -18% | [10]; at 33.0 µM 11% | [10]; at 100.0 µM 62% | [11]; at 1.2 µM -39% | [11]; at 3.7 µM -42% | [11]; at 11.0 µM -27% | [11]; at 33.0 µM 3% | [11]; at 100.0 µM 49% | [12]; at 1.2 µM -19% | [12]; at 3.7 µM -39% | [12]; at 11.0 µM -23% | [12]; at 33.0 µM 11% | [12]; at 100.0 µM 69% | [13]; [16] 42% | [13]; [17] 46% | [14]; at 1.2 µM -46% | [14]; at 3.7 µM -50% | [14]; at 11.0 µM -44% | [14]; at 33.0 µM -21% | [14]; at 100.0 µM 58%
active: [1]; at 100.0 µM 70% | [2]; at 100.0 µM 74% | [4]; [17] 90% | [4]; at 50.0 µM 79.3% | [5]; [17] 90% | [7]; at 50.0 µM 78.6% | [9]; at 50.0 µM 77.2% | [13]; at 50.0 µM 75.6%

COc1ccc(/C=C(\NC(=O)c2ccccc2)C(=O)NN(C)c2ccnc3cc(Cl)ccc23)cc1OC
active: [3]; at 11.0 µM 78% | [3]; at 33.0 µM 90% | [3]; at 100.0 µM 78% | [4]; at 50.0 µM 86.5% | [7]; at 50.0 µM 73.1% | [9]; at 50.0 µM 90.2% | [13]; at 50.0 µM 87.1%
inactive: [1]; at 1.2 µM 3% | [1]; at 3.7 µM 1% | [1]; at 11.0 µM 12% | [1]; at 33.0 µM 5% | [1]; at 100.0 µM 27% | [2]; at 1.2 µM -41% | [2]; at 3.7 µM 0% | [2]; at 11.0 µM 3% | [2]; at 33.0 µM 11% | [2]; at 100.0 µM 15% | [3]; at 1.2 µM 4% | [3]; at 3.7 µM 20% | [4]; at 1.2 µM -1% | [4]; at 3.7 µM 7% | [4]; [16] 0% | [4]; at 11.0 µM 19% | [4]; at 33.0 µM 30% | [4]; [17] 30% | [4]; at 100.0 µM 36% | [5]; at 1.2 µM -2% | [5]; at 3.7 µM -3% | [5]; [16] -12% | [5]; at 11.0 µM 0% | [5]; at 33.0 µM 11% | [5]; [17] -14% | [5]; at 50.0 µM 28.6% | [5]; at 100.0 µM 10% | [6]; at 1.2 µM 2% | [6]; at 3.7 µM 5% | [6]; at 11.0 µM 8% | [6]; at 33.0 µM 8% | [6]; at 100.0 µM 6% | [7]; [16] -6% | [7]; [17] -6% | [15]; [16] 28% | [15]; [17] 5% | [15]; at 50.0 µM 55.4% | [9]; at 1.2 µM -4% | [9]; at 3.7 µM -4% | [9]; [16] 9% | [9]; at 11.0 µM 22% | [9]; at 33.0 µM 32% | [9]; [17] 49% | [9]; at 100.0 µM 50% | [10]; at 1.2 µM -1% | [10]; at 3.7 µM 4% | [10]; at 11.0 µM 31% | [10]; at 33.0 µM 36% | [10]; at 100.0 µM 27% | [11]; at 1.2 µM -2% | [11]; at 3.7 µM 1% | [11]; at 11.0 µM 6% | [11]; at 33.0 µM 15% | [11]; at 100.0 µM 25% | [12]; at 1.2 µM 0% | [12]; at 3.7 µM 3% | [12]; at 11.0 µM 7% | [12]; at 33.0 µM 21% | [12]; at 100.0 µM 31% | [13]; [16] 0% | [13]; [17] 1% | [14]; at 1.2 µM 2% | [14]; at 3.7 µM 5% | [14]; at 11.0 µM 11% | [14]; at 33.0 µM 41% | [14]; at 100.0 µM 50%
